FUS yeast rescue – qHTS for Suppressors of FUS Proteinopathy: Primary screen using FUS-linked yeast assay; S. cerevisiae FUS-expressing, growth rescue, OD600, 24 h; Potency, µM (series often up to 76.6 µM), usual class: activators; actives 0.24% (n = 390,000);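 note: plate controls were DMSO vehicle for no effect and reference control for full effect; nearly all actives have a fitted effect of over 55% in size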
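Restored growth of FUS-toxic S. cerevisiae, read as 600 nm absorbance after 24 h at 30C in galactose medium (starting OD 0.005). Controls CP55940 and DMSO.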
aSyn rescue – qHTS of alpha-syn Inhibitors; Yeast expressing alpha-synuclein, growth rescue, BacTiter-Glo, 24 h; Potency, µM (highest dose often 46.1 µM), for inactives: top-dose growth rescue (activation), actives largely listed as activators; actives 0.14% (n = 370,000); note: % of control where 0% means no effect; nearly all actives have a fitted effect of over 65% in size
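Galactose-induced alpha-syn yeast (OD600=0.02, raffinose-pregrown) + pinned cpd, 24 hr, 30 deg C; growth by BacTiter-Glo luminescence. Growth restoration scores as activation.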
Abeta rescue – qHTS for compounds that reverse cellular toxicity of Amyloid beta (A-beta) peptide in yeast: Primary Screen; yeast expressing A-beta42, growth rescue, OD600, 48 h; response scale: 0% DMSO, 100% iron-clioquinol control; Potency, µM (top dose mostly 46.1 µM), most hits filed as activators; actives 0.063% (n = 410,000); note: nearly all actives have a fitted effect of over 55% in size
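Yeast A-beta toxicity model in growth medium with pinned compounds, 48 h at 30 C; growth read as absorbance at 600 nm. Normalized to FeCl3/clioquinol equimolar mix (positive) and DMSO (negative).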
TSG101-PTAP inh – qHTS Assay for Iinhibitors of HIV-1 Budding by Blocking the Interaction of PTAP/TSG101; Tumor susceptibility gene 101 protein (Homo sapiens), Q99816; Fluorescence polarization, FITC-PTAP peptide / Tsg101 binding; Potency, µM (doses to about 115 µM), without a hit: top-dose activity change, negative = inhibition, actives largely listed as inhibitors; 340,000 tested, under 10 active; AID 493005, 2010; active = well fitted inhibition curve with a large enough effect in the main read-out, with a control signal flat, not every such curve was filed as active; inconclusive = small, poorly fitted or top-dose-only effect, or effect the other way, or a change in a side signal; inactive = no such curve, though single readings can be large or run the other way; note: % of control where 0% means no effect
Target sequence (Q99816 whole entry, looked up): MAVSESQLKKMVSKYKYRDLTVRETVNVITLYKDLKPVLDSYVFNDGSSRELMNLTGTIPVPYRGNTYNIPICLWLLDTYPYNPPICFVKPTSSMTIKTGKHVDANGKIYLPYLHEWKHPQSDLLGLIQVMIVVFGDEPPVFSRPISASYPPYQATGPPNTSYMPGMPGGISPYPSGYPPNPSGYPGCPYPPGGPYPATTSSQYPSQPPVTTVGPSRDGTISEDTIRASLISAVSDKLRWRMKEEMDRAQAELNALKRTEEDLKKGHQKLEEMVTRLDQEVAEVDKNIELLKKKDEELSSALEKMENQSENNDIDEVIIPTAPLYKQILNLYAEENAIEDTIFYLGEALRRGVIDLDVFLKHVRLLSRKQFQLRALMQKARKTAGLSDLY
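Tsg101 binding domain (10 uM final) was mixed with compound and a FITC-labeled PTAP peptide (50 nM final) in HEPES pH 7.5 buffer with NaCl, Tween 20, EDTA and TCEP; fluorescence polarization was read after 20 min at r.t.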
TDP-43 yeast inh – qHTS of TDP-43 Inhibitors; TDP-43 expressing yeast growth rescue, BacTiter-Glo, 24 h; Potency, µM (series often up to 46.1 µM), for the others: at the top dose growth rescue (activation), most hits filed as activators; actives 1.8% (n = 410,000); AID 652104, 2013; note: % of control where 0% means no effect; nearly all actives have a fitted effect of over 50% in size
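Yeast expressing TDP-43 (pregrown in raffinose, seeded at OD600=0.02 in galactose medium) exposed to compounds 24 hr at 30 deg C. Growth read by BacTiter-Glo luminescence; rescue of toxicity appears as increased signal.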
* hit, by the source's call; i = inactive; ? = inconclusive; nt = no result shown; [ ] = another dose, or the depositor's remark. In the library only some 2.1% were active in any assay of this set; here they are far more common. Unless noted, calls come from the whole dose curve; as a rule, active = well fitted curve in the direction sought with a large enough effect; inconclusive = small, poorly fitted or top-dose-only effect, or another doubt; inactive = no such curve, though single readings can be large; an effect the other way counts as inactive or inconclusive. Potency is the fitted concentration of half-maximal effect.

SMILES	FUS yeast rescue	aSyn rescue	Abeta rescue	TSG101-PTAP inh	TDP-43 yeast inh
N#Cc1cnc(SCCc2ccccc2)nc1N	i	1%	i	-2%	13µM*
O=C(CSc1nccn1-c1cccc(Cl)c1)Nc1cccc(C(F)(F)F)c1	i	nt	?	nt	20µM*
O=C(O)c1ccc(O)c(O)c1	i	3%	i	1%	12%
O=C1c2ccccc2NC(c2cc(Br)c3c(c2)OCO3)N1Cc1ccco1 (configuration not stated)	nt	13%	nt	nt	nt
CCOC(=O)c1ccc(NC(=O)CSc2c3c(nc4cc(Cl)ccc24)CCCC3)cc1	i	nt	i	nt	16µM*
O=C(c1c[nH]c(C(=O)C(Cl)(Cl)Cl)c1)c1c(F)cccc1F	i	-13%	i	-4%	-93%

Screens as filed in PubChem.
